The campaign covered roughly 370,000 compounds. About 3,100 (0.84%) were called active.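 How the source made its calls: active means inhibition above the mean of compounds lying between control limits plus 3 SD, set per campaign (cut at about 8.5% in these data); inactive means the rest.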 This excerpt belongs to a sample that is enriched for actives.

The target in the assay is Disintegrin and metalloproteinase domain-containing protein 17 (Homo sapiens) (UniProt P78536). Description: inhibition of ADAM17 peptide cleavage – biochemical, QFRET, primary screen (AID 720648).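 Further: 0% = DMSO-only wells as the low control.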 The settings on record: recombinant ADAM17, EDANS/DABCYL FRET peptide cleavage; at 6.95 µM; active compounds read high.
Chain of Disintegrin and metalloproteinase domain-containing protein 17 (Homo sapiens) (P78536 215-824 limits assumed): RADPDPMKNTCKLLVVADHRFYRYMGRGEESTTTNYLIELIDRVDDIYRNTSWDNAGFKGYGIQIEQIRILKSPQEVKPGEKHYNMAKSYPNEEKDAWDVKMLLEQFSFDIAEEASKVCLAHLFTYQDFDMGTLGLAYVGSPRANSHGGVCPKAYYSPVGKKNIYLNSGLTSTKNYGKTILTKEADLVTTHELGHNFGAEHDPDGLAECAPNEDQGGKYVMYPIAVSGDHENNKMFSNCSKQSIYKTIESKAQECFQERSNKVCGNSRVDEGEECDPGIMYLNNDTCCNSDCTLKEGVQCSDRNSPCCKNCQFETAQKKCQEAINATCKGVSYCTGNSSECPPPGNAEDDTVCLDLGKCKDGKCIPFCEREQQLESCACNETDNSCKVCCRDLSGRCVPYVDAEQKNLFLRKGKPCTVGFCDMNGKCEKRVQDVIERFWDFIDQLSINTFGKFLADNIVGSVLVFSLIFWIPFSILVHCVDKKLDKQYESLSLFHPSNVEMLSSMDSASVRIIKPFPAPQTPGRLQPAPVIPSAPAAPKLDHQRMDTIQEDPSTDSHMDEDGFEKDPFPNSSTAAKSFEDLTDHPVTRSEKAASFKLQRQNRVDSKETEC
As a reminder, the inhibition is the change of the read-out against control, counted positive when it falls. In the case of `CC(C)(C)c1ccc(CSc2nnc(-c3cccs3)o2)cc1`, the inhibition is -1.78% (inactive). On to `CC(CCN1CCC(C(O)(c2ccccc2)c2ccccc2)CC1)Oc1ccc([N+](=O)[O-])cc1Cl` (stereo not drawn), for which the inhibition was 6.8% (inactive). `Cc1ccc(OCCOCCOc2ccc(Br)cc2/C=N\NC(=O)c2ccncc2)cc1`: the inhibition was 10% (active). As for `Cc1cc(NS(=O)(=O)c2ccc(NC(=O)CSc3nnc(-c4ccc(C(C)(C)C)cc4)n3Cc3ccco3)cc2)nc(C)n1`, the figure is 0.8% (inactive). Regarding `O=C(CSc1nnc(-c2cccs2)n1Cc1ccco1)c1ccc2c(c1)OCO2`, the inhibition was 1.24% (inactive). Turning to `CC(=O)Nc1ccc(S(=O)(=O)Oc2ccc(Br)cc2C(=S)N2CCOCC2)cc1`, the inhibition is 9.15% (active). As to `Cc1c(C)c2ccc(OCC(=O)N3CCN(c4cccc(Cl)c4)CC3)cc2oc1=O`, the inhibition is -9.1% (inactive). As for `O=C(Nc1nc2ccc(Cl)cc2s1)c1cc(-c2ccc(Cl)cc2)nc2ccccc12`, the figure is -5.76% (inactive). `C=CCOc1ccccc1/C=N/NC(=O)Cc1ccccc1`: the inhibition was 11.4% (active).

`Cc1ccc(NC(=O)c2cc(C)nn2-c2ccccc2)c(C)c1`: the inhibition was 3.11% (inactive). Take `Cc1ccc(CC2(C)C(=O)Nc3ccc(OC(F)(F)F)cc32)cc1` (stereo not drawn): the inhibition was 8.02% (inactive). For `COC(=O)[C@]12C[C@H](CC(=O)NCC34CC5CC(CC(C5)C3)C4)C(=O)N(Cc3ccc(Cl)cc3Cl)C1=C[C@H](COCc1ccccc1)O[C@@H]2C`, the inhibition is -3.09% (inactive). `Cc1nnc(SCC(=O)NC2CCCC2)s1`: the inhibition is -4.16% (inactive). As for `CC(C)N(C(=O)[C@H]1C[C@H](CC(=O)NCCC2=CCCCC2)C(=O)N2CCc3c([nH]c4cc(CCC(=O)N(C)C)ccc34)[C@]12C)C(C)C`, the inhibition was -3.26% (inactive). On to `CCCC1CCC2(CCCN2CCOC(=O)NCc2ccccc2)CC1` (stereo not drawn), for which the inhibition was -6.91% (inactive). With `Cc1ccc(C)c(OCCC(=O)Nc2cccc(S(=O)(=O)N3CCCC3)c2)c1`, the inhibition is 1.33% (inactive).

In the case of `CCC(C)(C)NC(=O)C(c1cccn1C)N(Cc1ccc(C)cc1)C(=O)Cn1nnc2ccccc21` (stereo not drawn), the inhibition is 0.71% (inactive).

Take `C[C@@H](NC(=O)c1ccccc1OCC(=O)Nc1ccc(I)cc1)C(=O)N(C)Cc1ccccc1`: the inhibition is 2.09% (inactive). Regarding `C[C@@H]1CN([C@H](C)CO)C(=O)CCCn2nncc2CO[C@@H]1CN(C)C(=O)OCc1ccccc1`, the inhibition was -3.01% (inactive). For the compound `O=C(CSc1nc2ccccc2n1Cc1ccccc1)NNC(=S)Nc1ccccc1`, the inhibition is 5.43% (inactive). As to `C[C@@]12C(=O)N(c3cccc(Br)c3)C(=O)N1[C@H](c1ccc(Cl)cc1)[C@@H]1C(=O)N(C3CCCCC3)C(=O)[C@@H]12`, the inhibition was 13.3% (active).

On to `O=C(NN1C(=O)C2C3C=CC(C4CC34)C2C1=O)c1ccc(Cl)cc1` (stereo not drawn), for which the inhibition is -30.5% (inactive). Regarding `O=S1(=O)c2c(NCc3ccco3)cccc2Oc2ccccc2CN1Cc1cn(Cc2cccc(C(F)(F)F)c2)nn1`, the inhibition is -1.67% (inactive). Turning to `CN(C)c1ccc(NC(=O)NC2CCCCN(Cc3ccc(Cl)cc3)C2=O)cc1` (stereo not drawn), the inhibition is 8.69% (active). For `COc1ccc(CN(C)C(=O)CC(c2ccccc2)c2ccccc2)cc1`, the inhibition was 11% (active). `CN(C)[C@H]1CCN(c2cccc3c2S(=O)(=O)N2CC[C@H](C2)O3)C1`: the inhibition is -2.38% (inactive).

As to `O=C(COC(=O)CCc1nc2ccccc2c(=O)[nH]1)Nc1ccc(N2CCOCC2)cc1`, the inhibition is -2.52% (inactive). With `O=C(C(=O)N1CCC(CNS(=O)(=O)Cc2ccccc2)CC1)c1cc2ccccc2o1`, the inhibition was -3.01% (inactive).

The values above are taken from PubChem BioAssay AID720648 (The Scripps Research Institute Molecular Screening Center, 2013).
